The nature of the experiment: CTGF mRNA reduction in DLD1 cells – cell-based, DLD1 colon cancer, RT-qPCR, cherry-pick, dose response (AID 1053122). For orientation: Real-time PCR tracks product formation cycle by cycle.

From PubChem BioAssay AID1053122 (Broad Institute, 2014) come the findings set out here.

Results with a measured potency or affinity are listed apart. Calls of active or inactive are those of the source.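 The calls were made as follows: active = CTGF level falls with dose and the fitted half-maximal dose is at most twice the top valid dose; inconclusive = flat fit with 30 to 70% drop, or a poor fit; inactive = the rest.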

Regarding `COc1ccccc1S(=O)(=O)N1CC[C@@H]2[C@H]1c1cc(-c3cccc(C#N)c3)ccc1N(C)[C@H]2CO`, the call was inactive.

With `COc1ccc2c3c(n(C)c2c1)[C@@H](CO)N(Cc1ccncc1)CC31CN(C(=O)Nc2cccc(F)c2)C1`, the molecule was classed as inactive.

`C[C@H](CO)N1C[C@H](C)[C@@H](CN(C)S(=O)(=O)c2ccc([N+](=O)[O-])cc2)OCc2ccccc2-c2c(n(C)c3ccccc23)C1=O`: the molecule was classed as inactive.

`COc1ccc2c3c([nH]c2c1)[C@H](CO)NCC31CCN(C(=O)Cc2cccnc2)CC1`: the outcome was inactive.

`COCC(=O)N1CC[C@@H]2[C@H](CO)Nc3ccc(C#Cc4ccc(F)cc4)cc3[C@@H]21`: the outcome was inactive.

As for `CO[C@H]1CN(C)C(=O)c2cc(NC(=O)Nc3ccccc3F)ccc2OC[C@H](C)N(CCC(F)(F)F)C[C@@H]1C`, the molecule was classed as inactive.

In the case of `C[C@@H]1CN([C@H](C)CO)S(=O)(=O)c2ccc(C#Cc3ccccc3F)cc2O[C@@H]1CN(C)C(=O)Cc1cccnc1`, the molecule was called inactive.

In the case of `O=S(=O)(c1ccccc1)N1CCCCN2[C@H](C1)[C@@H](c1ccc(C#CC3CCCC3)cc1)[C@@H]2CO`, the outcome was inactive.

Take `C[C@@H]1CN([C@@H](C)CO)C(=O)CCCn2nncc2CO[C@@H]1CN(C)C(=O)c1cc(-c2ccccc2)on1`: the molecule was called inactive.

In the case of `O=C(Nc1ccc(C(F)(F)F)cc1)Nc1ccc2c(c1)[C@H]1C[C@H](CC(=O)N3CCc4ccccc4C3)O[C@@H](CO)[C@H]1O2`, the call was inactive.

`CN1CCN(C(=O)C[C@@H]2CC[C@H]3[C@@H](COc4ccc(NC(=O)C5CCOCC5)cc4C(=O)N3C)O2)CC1`: the call was inactive.
